Test results: PubChem BioAssay AID504770 (ICCB-Longwood Screening Facility, Harvard Medical School, 2011)
Screen size: about 130,000 compounds; about 350 (0.27%) were called active. This is one part of a sample in which actives are shown more often than they occur. Cut-off read from the data, not from the text of the source: active = z-score below about -2 (passing the limit was not always enough); inactive = the rest.

assay: PubChem AID 504770; details: E. coli YBA685 rctB-dependent plasmid, OD600 growth, 3 h; hits give low values

SMILES | z-score
CCn1c(SCC(=O)Nc2ccc3c(c2)OCCCO3)nc2cc(S(N)(=O)=O)ccc21 | 2.15 (inactive)
Cc1nc(/N=C(/N)NC(=O)c2ccccc2)nc2ccccc12 | 0.6 (inactive)
CCN1CCN(C(=O)c2ccc(/C=C3/Sc4ccccc4N(Cc4ccccc4C)C3=O)cc2)CC1 | 0.25 (inactive)
Cn1cc(NC(=O)N2CCc3ccccc3C2)c2ccccc21 | 0.5 (inactive)
Cc1cc(C)c(C)c(OCC(=O)N(Cc2nc(-c3ccccc3)no2)C2CCCCC2)c1 | -0.5 (inactive)
CNS(=O)(=O)c1ccc2[nH]c(=O)cc(C)c2c1 | 0.45 (inactive)
CCc1nc2ccccc2n1CCO | 0.6 (inactive)
CCCOc1ccc(NC(=O)CC2SC(N)=NC2=O)cc1 (stereo not drawn) | -1.1 (inactive)
CC1CCCCC1NC(=O)COC(=O)c1nc(Cl)ccc1Cl (stereo not drawn) | -0.55 (inactive)
O=C1c2ccc(-c3nc4ccc(Cl)cc4c(=O)o3)cc2C(=O)N1CC1CCCO1 (stereo not drawn) | -0.25 (inactive)
CC(OC(=O)C1CCN(C(=O)c2ccc(Cl)cc2)CC1)C(=O)NC1CC1 (stereo not drawn) | 1.3 (inactive)
O=C(CNC1CCCC1)Nc1ccc(N2CCCC2)cc1 | -0.15 (inactive)
CCCN1CCC(NC(=S)Nc2ccc3c(c2)OCO3)CC1 | 1.7 (inactive)
Cc1nn(CCCC(=O)NCCC2=CCCCC2)c(=O)c2nccn12 | 0.9 (inactive)
CCOc1ccc(/C=c2/sc3nnc(-c4ccccc4C)n3c2=O)cc1 | -0.2 (inactive)
CC(N)C(=O)Nc1ccc2c(c1)Cc1ccccc1-2 (stereo not drawn) | -1.1 (inactive)
CN1CCC(OC(=O)c2ccc3c(c2)OCCO3)CC1 | -0.5 (inactive)
Cc1ccccc1C(=O)CC#N | -3.2 (active)
Cc1nn(-c2ccccc2)c(OC(=O)c2ccc(Br)o2)c1Sc1ccccc1 | 0 (inactive)
Cc1nc(S(=O)(=O)NCc2ccc(-c3cccs3)cc2)cn1C | -0.2 (inactive)
COc1ccc(C(=O)Nc2ccc(-n3nncc3-c3ccccc3)cc2)cc1 | -0.9 (inactive)
CCN(CC)S(=O)(=O)c1ccc(C(=O)NCCn2c(C)cc3ccccc32)cc1 | 0.65 (inactive)
CN(C)c1ccc(/C=N/S(=O)(=O)c2ccccc2)cc1 | -1.15 (inactive)
CC1CCCC(C)N1C(=O)COC(=O)c1ccccc1I (stereo not drawn) | 1.25 (inactive)
CC(=O)Oc1ccc2c(=O)c(-c3ccccc3)coc2c1C | 0.9 (inactive)
CCOC(=O)c1c(NC(=O)c2cc3ccccc3o2)sc2c1CC(C)(C)OC2 | 1.4 (inactive)
O=C1C(=O)N(CCO)C(c2ccccc2)/C1=C(/O)c1ccccc1 (stereo not drawn) | -0.3 (inactive)

SMILES | z-score
CN1CCN(c2nc(C34CC5CC(CC(C5)C3)C4)cs2)CC1 | 0.45 (inactive)
O=C(Cn1c(=O)oc2cc(S(=O)(=O)NCc3ccccc3)ccc21)NC1CCCC1 | 2.3 (inactive)
COc1cc(OC)c(C(=O)OCC(=O)N(C)C2CCCCC2)cc1OC | 0.65 (inactive)
COc1ccc(-c2cc(C(=O)NCCCN3CCOCC3)no2)cc1 | 0.4 (inactive)
Cc1ccc(Cn2ccsc2=NC(=O)COC(=O)Cn2c(C)csc2=O)cc1 | -3.3 (active)
O=C(COc1ccc(Cl)cc1)Nc1c(-c2ccc(F)cc2)nc2ccccn12 | -0.15 (inactive)
COc1ccc(NS(=O)(=O)N(C)C)cn1 | 0.3 (inactive)
O=c1c(/C=N/O)coc2ccc(Cl)cc12 | -3.05 (active)
Cc1ccc(Cn2c(=O)c3ccccc3n3c(SCC4CCCO4)nnc23)cc1 (stereo not drawn) | -0.7 (inactive)
O=C(CC(NCc1ccco1)C(=O)O)Nc1cccc(C(F)(F)F)c1 (stereo not drawn) | 1.45 (inactive)
Cc1cccc(-n2nc(C)c3c(C)cc(=O)oc32)c1 | -3.15 (active)
CCCc1cc(=O)[nH]c2c1c(C)nn2-c1cccc(F)c1 | 2.25 (inactive)
Cc1ccc2oc(-c3ccccc3C)nc2c1 | 1.9 (inactive)
O=C(Nc1ccc(Cl)c(Cl)c1)Nc1ccnn1C1CCCCC1 | -1.3 (inactive)
CN1CCCc2cc(-c3ccnc4ccccc34)ccc21 | 0.35 (inactive)
Cn1nc(SCC(=O)N2c3ccccc3CCc3ccccc32)sc1=S | -0.4 (inactive)
COC(=O)CC1=C(C(=O)OC)C2(C(=O)N1)C(C#N)=C(N)Oc1ccccc12 (stereo not drawn) | 0.45 (inactive)
CCCCn1c2nc3ccccc3nc2c2c(N)ncnc21 | 0.2 (inactive)
COC(F)(C(=O)N1CCOCC1)C(F)(F)F (stereo not drawn) | -0.4 (inactive)
Cc1c(Sc2nc3ccccc3s2)c(=O)[nH]c2cc3c(cc12)OCO3 | 1 (inactive)
CC(C)(C)c1ccc(CNCc2ccco2)cc1 | 0.35 (inactive)
Cc1ccc(C(C(=O)NCc2ccccc2)N(Cc2ccco2)C(=O)Cn2nnc3ccccc32)cc1 (stereo not drawn) | -0.35 (inactive)
CC1CC(C)CN(c2ncnc3scc(-c4ccccc4)c23)C1 (stereo not drawn) | -0.7 (inactive)
c1ccc(CNCc2ccc3c(c2)OCO3)cc1 | -1.25 (inactive)
CCOC(=O)N1CCN(c2nc(-c3ccccc3)no2)CC1 | 0 (inactive)
O=C1NCCCCC1NC(=S)Nc1ccccc1 (stereo not drawn) | -0.25 (inactive)
